Screens deposited in PubChem BioAssay by The Scripps Research Institute Molecular Screening Center.
MBD2 DNA inh: MBD2-methylated oligo binding inhibition | Q9UBB5 | TR-FRET, MBD2 binding to methylated oligonucleotide | inhibition, % at 4.4 µM | 370,000 compounds, 0.31% hits | AID 686964; in the data active means inhibition above about 13%
PLCb3 inh: inhibitors of human phospholipase C beta3; Q01970; Purified PLC-beta3, fluorogenic substrate, fluorescence; inhibition, % at 12.2 µM; 370,000 compounds, 0.18% hits;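 further: 0% = median of compound wells on plate and 100% = full blocker control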
PLCg1 inh: inhibitors of human phospholipase C gamma1 | 370,000 compounds, 0.84% hits | inhibition, % at 12.2 µM | AID 720700 | purified PLC-gamma1, fluorogenic substrate, fluorescence | P19174; in the data active means inhibition above about 9.5%
LEDGF integ inh: blocks HIV-1 LEDGF/p75-dependent DNA integration; 370,000 compounds, 0.64% hits; AID 743269; inhibition, % at 3.7 µM; TR-FRET IN-LEDGF/p75 DNA integration, Eu/Cy5;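 active means inhibition above the screen-wide mean plus 3 SD, cut at about 13% in these data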;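 further: signal is the Cy5 over europium emission ratio at 671 and 618 nm; 0% = plate median of compound wells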
UHRF1 binding: human UHRF1 methylated DNA binding inhibitors | Q96T88 | 370,000 compounds, 0.75% hits | inhibition, % at 4.4 µM | AID 687016 | UHRF1 binding to methylated oligo, TR-FRET; in the data active means inhibition above about 21%;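 further: UHRF1 SRA domain binding a hemimethylated CpG hairpin DNA probe; 0% = median of test compound wells and 100% = reference inhibitor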
Target sequence (Q96T88 whole entry, looked up, the tested form may be a part): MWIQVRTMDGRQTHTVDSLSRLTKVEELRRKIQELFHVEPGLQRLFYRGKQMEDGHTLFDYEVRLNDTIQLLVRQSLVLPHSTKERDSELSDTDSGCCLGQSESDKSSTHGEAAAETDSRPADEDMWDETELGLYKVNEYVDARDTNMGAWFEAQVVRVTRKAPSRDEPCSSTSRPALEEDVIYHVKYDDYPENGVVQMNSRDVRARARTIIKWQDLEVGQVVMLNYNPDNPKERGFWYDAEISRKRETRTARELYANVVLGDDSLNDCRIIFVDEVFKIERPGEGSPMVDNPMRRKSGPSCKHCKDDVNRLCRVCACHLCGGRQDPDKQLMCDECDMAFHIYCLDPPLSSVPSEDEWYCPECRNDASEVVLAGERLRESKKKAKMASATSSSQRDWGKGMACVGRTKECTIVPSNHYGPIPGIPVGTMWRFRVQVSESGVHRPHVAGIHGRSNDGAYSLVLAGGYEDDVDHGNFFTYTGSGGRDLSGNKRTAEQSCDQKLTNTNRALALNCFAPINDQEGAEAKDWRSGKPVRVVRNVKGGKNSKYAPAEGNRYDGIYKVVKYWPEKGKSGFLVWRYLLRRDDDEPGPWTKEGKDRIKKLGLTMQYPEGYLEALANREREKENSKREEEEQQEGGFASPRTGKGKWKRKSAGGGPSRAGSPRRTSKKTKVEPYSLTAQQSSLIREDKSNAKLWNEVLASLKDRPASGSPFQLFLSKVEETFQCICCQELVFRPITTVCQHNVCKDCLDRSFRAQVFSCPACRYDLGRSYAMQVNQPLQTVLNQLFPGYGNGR
PLCgamma1 ctr: PLC-gamma1 inhibition, counter-screen for PLC-beta3 hits; shares compounds with PLCg1 inh; purified PLC-gamma1, fluorogenic substrate, fluorescence; inhibition, % at 12.3 µM; 3,300 compounds, 3.1% hits; AID 743258; in the data active means inhibition above about 9.5%
PLCb3 confirm: confirmation of human PLC-beta3 inhibitors; shares compounds with PLCg1 inh; inhibition, % at 12.3 µM; 3,300 compounds, 1% hits; purified PLC-beta3, fluorogenic substrate fluorescence
Starred values were filed as active, the others as inactive; i = inactive; . = no result shown. Most compounds without a hit are left out; they make up all but 2.3% or so of the library. Unless noted, no stated cut-off is given here; in the data, active means inhibition above about 11%; inactive means the rest.

SMILES | MBD2 DNA inh | PLCb3 inh | PLCg1 inh | LEDGF integ inh | UHRF1 binding | PLCgamma1 ctr | PLCb3 confirm
COc1ccc(N2C(=O)C3C(C2=O)C3(c2ccccc2)c2ccccc2)cc1 (centres undefined) | 1.1 | -0.7 | 11.7* | 1.2 | 1.2 | -3.3 | -5.3
C/C=C/C(=O)N1CCC(C(=O)NCC2COc3ccccc3O2)CC1 (centres undefined) | -3.4 | 4.0 | 3.1 | -1.9 | 14.1 | . | .
CCC(=O)N1CCCC1(C)C(=O)Nc1ccc2scnc2c1 (centres undefined) | -5.4 | 7.8 | 12.4* | -0.3 | 2.3 | -1.6 | -13.7
COC(=O)C1CN(CC(C)C)CCS(=O)(=O)N1Cc1ccc(Cl)cc1 (centres undefined) | -5.8 | 3.5 | 0.9 | -2.0 | -0.8 | . | .
O=C(Nc1ccc(OC(F)(F)F)cc1)Nc1c(-c2ccc(F)cc2)nc2ncccn12 | -0.8 | -30.7 | -25.3 | 5.2 | 0.3 | . | .
CC(C)(C)c1ccc(OC(=O)c2ccc3snnc3c2)cc1 | 1.8 | 1.8 | 10.2* | 9.4 | 4.4 | 0.3 | 4.5
CCCOc1ccc(Oc2cc(C)nc(SC)n2)nn1 | -0.3 | 13.2* | 6.5 | -0.6 | 1.8 | -8.2 | -1.8
c1ccc(Cc2cnc(N3CCN(Cc4ccc5c(c4)OCCO5)CC3)nc2)cc1 | -2.1 | 4.3 | 9.8* | 5.2 | 3.7 | -5.4 | -6.0
Cc1ccc2c(c1)C(CS(=O)(=O)NC1CCCC1)NC2 (centres undefined) | -3.5 | -10.3 | -8.7 | -2.6 | -4.8 | . | .
CCn1nc(C(=O)O)c(=O)c2cc3c(cc21)OCO3 | 6.9 | 0.5 | 10.3* | -1.7 | 7.1 | -8.2 | -4.3
CCN(CC)S(=O)(=O)c1ccc(C(=O)OCn2nnc3ccccc3c2=O)cc1 | -6.4 | 16.9* | 7.0 | 9.4 | 0.5 | -2.1 | -0.7
CN(C)c1ccc(/C=N/NC(N)=S)cc1[N+](=O)[O-] | -18.8 | 0.6 | 15.8* | -2.5 | -12.6 | 6.8 | 8.4
CC(=O)c1ccc(N2CCN(C(=O)c3ccc(Br)cc3)CC2)c(F)c1 | -4.3 | 12.2* | 1.6 | 12.9 | 3.9 | -12.2 | -9.6
O=C(CCC(=O)N1CCCc2ccccc21)N1CCN(S(=O)(=O)c2ccccc2)CC1 | -5.7 | 9.5 | 10.6* | 0.6 | 3.9 | -6.0 | -4.4
CNS(=O)(=O)c1cccc(C(=O)OCC(=O)NCc2ccccc2)c1 | 3.5 | -2.3 | -3.4 | 2.1 | 0.5 | . | .
CC(=O)c1ccc(OCC(O)COc2ccc(C(C)=O)cc2)cc1 | -6.4 | 9.0 | 11.2* | 3.0 | 2.2 | 0.6 | 3.7
CCCCN(CCCC)CC(O)COc1ccccc1C(=O)Nc1ccccc1 (centres undefined) | 2.0 | 10.8* | 6.5 | 7.3 | 4.2 | -0.4 | -0.4
O=C1CCC[C@H]2C[C@H](NCc3cccnc3)CC[C@]23CCCN13 | 0.2 | 2.3 | -0.6 | 0.8 | -1.6 | . | .
Clc1ccc(-c2nnc3n2N=C(c2ccc(-c4ccccc4)cc2)CS3)cc1 | -2.6 | 1.2 | 1.9 | 3.6 | 0.2 | . | .
O=C1CCC[C@H]2C[C@H](NCc3ccc(Cl)cc3)CC[C@]23CCCN13 | 0.4 | 2.4 | 0.4 | 1.2 | 1.5 | . | .
CC(C)(C)OC(=O)[C@H](Cc1ccccc1)NC(=O)c1nc[nH]c1C(=O)N[C@@H](CCCCN)C(=O)OC(C)(C)C | 0.8 | 2.7 | 1.9 | -0.6 | 2.8 | . | .
COc1cccc(-c2cnc3c(NC=O)cc(-c4ccccc4)cn23)c1 | -3.3 | -37.3 | -28.1 | -1.5 | -1.5 | . | .
Cn1c(=O)c2c(nc(N3CCN(c4ccccn4)CC3)n2Cc2ccc(Cl)cc2Cl)n(C)c1=O | -0.2 | 7.4 | 11.1* | -1.9 | 1.6 | 4.3 | 1.4
COC(=O)[C@H]1C[C@@]2(N3CCCCC3)c3ccccc3N[C@H]2N1S(=O)(=O)c1ccc(C)cc1 | 2.8 | -3.6 | 2.1 | -2.7 | -0.4 | . | .
CCOc1cc(CNCC(C)C)c(Cl)cc1OCC(=O)Nc1ccccc1 | -5.6 | -3.3 | -0.5 | -0.2 | 0.0 | . | .
SMILES | MBD2 DNA inh | PLCb3 inh | PLCg1 inh | LEDGF integ inh | UHRF1 binding | PLCgamma1 ctr | PLCb3 confirm
Cc1ccc(S(=O)(=O)CCC(=O)Nc2nc(-c3ccncc3)cs2)cc1 | -2.6 | -5.8 | 12.7* | 0.9 | -1.2 | 3.3 | -6.5
CC(c1c[nH]c2ccccc12)c1c[nH]c2ccc(Br)cc12 (centres undefined) | -1.1 | -7.8 | -3.9 | -2.6 | -1.3 | . | .
CCCCOc1ccc(Br)cc1CSC(=N)N | 2.1 | -2.0 | 10.4* | -5.8 | 3.8 | -1.8 | -0.2
COC(=O)C1=C(C)N(Cc2cccc(C(F)(F)F)c2)C(=NCc2ccc3c(c2)OCO3)NC1c1ccc(F)cc1 (centres undefined) | -1.8 | 0.0 | 6.6 | -2.2 | 3.3 | . | .
CO/N=C/c1cc([N+](=O)[O-])ccc1Sc1ccc(C)cc1 | -1.0 | 4.3 | 10.2* | -2.4 | 4.8 | -14.4 | -14.5
Cc1cc(C)cc(OC2CCCCC2NS(=O)(=O)c2ccccc2)c1 (centres undefined) | -3.4 | 1.0 | 0.4 | -1.6 | 0.4 | . | .
CCOc1ccc(Nc2nc(-c3cccnc3)cs2)cc1 | -3.9 | 2.4 | 12.0* | 6.5 | 4.8 | -5.1 | 0.8
CCCCCC(=O)Nc1ccc(N2CCN(S(C)(=O)=O)CC2)cc1 | 1.1 | 3.7 | 9.7* | 3.2 | -3.3 | -5.6 | -4.1
O=C(O)C1C2C=CC(C3CC23)C1C(=O)O (centres undefined) | -1.0 | -1.5 | 10.1* | 1.0 | 2.7 | -4.7 | -4.0
CCN(CC)CCNC(=O)c1cc(-c2ccco2)nc2ccccc12 | -0.1 | i | i | 3.8 | -4.5 | . | .
COc1cc(-c2nnc(SCC3(c4ccccc4)OCCO3)o2)cc(OC)c1OC | 7.6 | -1.1 | 12.1* | -2.2 | 6.1 | -3.6 | 0.3
O=C(NC1CCCCN(Cc2cccc(F)c2)C1=O)c1ccc(-c2ccccc2)cc1 (centres undefined) | 1.7 | -1.7 | 1.4 | -4.2 | 2.4 | . | .
COc1ccc(-n2c(C)cc(/C=C3/SC(=S)N(C)C3=O)c2C)cc1 | 3.9 | -2.8 | 10.8* | -3.3 | -0.5 | -22.9 | -19.3
C#CCCN([C@H](C(=O)OC)C(C)CC)S(=O)(=O)c1ccccc1Br (some centres undefined) | -1.7 | 1.8 | 2.9 | 9.3 | 1.9 | . | .
Cc1ccccc1CSc1n[nH]c(NS(=O)(=O)c2ccccc2)n1 | -5.5 | 5.0 | 10.4* | -2.4 | -0.6 | 5.6 | 1.0
